Tg IFNy HTS: T. gondii growth inhibition with IFN-gamma, primary screen, cell-based; Toxoplasma gondii growth in IFN-gamma-treated host cells; stronger effect = lower value; activity change, negative = inhibition, % (concentration not given with the values); 69,000 compounds, 3.8% hits; in the data active means activity change below about -70%, passing the limit was not always enough;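 further: host cells are HeLa cells infected with Toxoplasma gondii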
The depositor's hits bear a star. Only a selection was taken, and hits are over-represented in it overall.

SMILES	Tg IFNy HTS
O=C(CNC(=O)OCc1ccccc1)NC1CCCCCC1	12.1
CCOc1cccc(C2c3[nH]c4ccccc4c3CCN2C(=O)c2cccc(N(C)C)c2)c1 (centres undefined)	407.7
O=C(Nc1ccc(F)cc1)N1C[C@@H]2[C@H](c3ccccc31)[C@H](CO)N2Cc1ccccc1Cl	37.4
O=S(=O)(Cc1cc(Cl)sc1Cl)c1ccc(Cl)cc1	-101.0*
CCc1ccc(CN2CCC(N(C)C)CC2C(=O)O)o1 (centres undefined)	-1.5
Cc1cc(C)c(S(=O)(=O)NCCCn2ccnc2)c(C)c1	-35.8
CC(C)c1ccc(NC(=O)CN2C(=O)CCc3cc(S(=O)(=O)N4CCCCC4C)ccc32)cc1 (centres undefined)	-75.0*
Cc1nc(-c2ccc(F)cc2)sc1CCNC(=O)C(=O)Nc1ccc2c(c1)OCCO2	-39.6
CCOC(=O)c1nc(N2CCN(c3ccc(F)cc3)CC2)c2ccccc2n1	53.9
CCOC(=O)c1cnc2oc3ccc(O)cc3c2c1-c1ccccc1	13.7
CN(Cc1ccccc1)C(=O)c1nc(Nc2ccc(F)cc2)c2ccccc2n1	25.0
CN(C)C(=O)N1C[C@@H]2C(=O)N(C)C3(CCN(S(=O)(=O)Cc4ccccc4)CC3)[C@H]2C1	58.0
CCn1c(=O)c(C(=O)Nc2cccc(C)n2)c(O)c2ccccc21	74.1
Cc1ccc(C)n1-c1cccc(NC(=O)CCc2nnc(C(C)C)o2)c1	-1.2
Cc1ccc(CNC(=O)c2ccc(-c3nc(CN4CCc5ccccc54)c(C)o3)cc2)cc1	72.2
CN(C(=O)c1cc2cccnc2n(Cc2ccccc2)c1=O)C1CCCCC1	17.0
Cc1cccnc1N1CC2(CCN(C(=O)c3cccnc3)C2)C1	-3.0
Cc1ccc(-c2nc(Cn3nnc(C(=O)NCc4ccccc4)c3C)c(C)o2)cc1	-33.9
C[C@]12CC[C@@H]3c4cc(O)c(O)cc4CC[C@H]3[C@@H]1CC[C@@H]2O	-67.1
O=C(Nc1cccnc1-c1ccc2c(c1)OCO2)C1CC1	8.9
CCOc1cccc(-c2noc(-c3c(O)c4ccccc4n(CC)c3=O)n2)c1	17.4
Cc1ccc(Nc2nc(C(=O)NCc3cccnc3)nc3ccccc23)cc1	-81.7*
Cc1oc(-c2ccccc2)nc1CN1C(=O)C(O)(c2ccccc2)c2ccccc21 (centres undefined)	-35.6
CS(=O)(=O)N1Cc2nccn2CC(Cn2ncccc2=O)C1 (centres undefined)	4.4
Cc1ccc(S(=O)(=O)N(C)c2cncc(C(=O)N3CCCCCC3)c2)cc1	-10.5
SMILES	Tg IFNy HTS
O=C(Nc1nnc(SCc2ccccc2)s1)C1COc2ccccc2C1 (centres undefined)	-83.3*
c1ccc2c(c1)CC(Nc1nc(C3CCCC3)nc3c1CNC3)CO2 (centres undefined)	2.2
Cc1c(C(=O)NCCCN2CCOCC2)cc(C(C)(C)C)n1-c1ccccc1	-17.8
Clc1ccc(CSc2n[nH]c(-c3ccccn3)n2)cc1	-62.4
COc1ccc(C(C)=O)cc1CSc1nc2ccc(C(F)(F)F)cc2[nH]1	-51.6
COc1ccc(CCN(C)CCCC(C#N)(c2cc(OC)c(OC)c(OC)c2)C(C)C)cc1OC (centres undefined)	-47.3
COCc1nc2c(o1)CN(C(=O)NCc1ccccc1)C2	4.0
COC(CNC(=O)c1nnc2nc(C)cc(C)n12)c1cccs1 (centres undefined)	-8.4
CCOC(=O)c1nc(NCCc2c[nH]c3ccc(C)cc23)c2c(C)noc2n1	13.8
Cc1ccc(C(=O)NC(C)c2ccccc2)cc1 (centres undefined)	-4.8
O=C(Cc1ccncc1)N(Cc1ccc(F)cc1)CC1CCCO1 (centres undefined)	-5.7
CCCCCOc1ccc(C(O)C(CN2CCCC2)c2ccccc2)cc1 (centres undefined)	-91.2*
O=C(CO)N1Cc2cc(Oc3cccnc3)ccc2C1c1cnco1 (centres undefined)	0.7
C[C@@H]1CN(c2c(F)c(F)c3c(=O)c(C(=O)O)cn(C4CC4)c3c2F)C[C@H](C)N1	3.0
O=C(c1cccs1)n1ccc(-c2nc3ccccc3s2)n1	248.1
Cc1ccccc1NC(=O)c1nnn(Cc2nc(-c3ccc(OC(C)C)cc3)oc2C)c1C	-39.4
Nc1ncn([C@@H]2O[C@H](CO)[C@@H](O)[C@H]2O)c(=O)n1	-40.6
CC(C)c1ccc(CN2CCC(CNC(=O)C3(N)CCC3)C2)cc1 (centres undefined)	-7.9
COC(=O)[C@@H](NC1CCN(c2ccc(NC(=O)Cc3cccc(F)c3)cc2)CC1)C(C)C	20.7
COCCN1C(=O)CCc2cc(NS(=O)(=O)c3ccc(OC)c(Cl)c3)ccc21	-5.0
Cc1noc(C)c1NC(=O)Nc1ccc2c(c1)C(=O)N([C@H](C)CO)C[C@H](C)[C@@H](CN(C)S(=O)(=O)c1cccs1)OCCCC[C@@H](C)O2	156.9
O=C(CN1CCN(Cc2ccccc2)CC1)c1ccc2c(c1)OCCO2	-28.3
CCc1nn(C)c(Cl)c1CN1CCCC1c1ccc(F)cc1 (centres undefined)	11.8
Cc1nn(-c2ccc(F)cc2)c(C)c1CNC(=O)COc1ccc2c(c1)OCO2	41.0
O=C(Cc1ccc(F)cc1)N1CCC2(CC1)Nc1ccccc1-n1cccc12	25.6
SMILES	Tg IFNy HTS
Cc1cccc(OCC(=O)N2CCC3(CC2)Nc2ccc(Cl)cc2-n2cccc23)c1	-107.5*
CN(c1cncc(C(=O)N2CCN(c3cccc(Cl)c3)CC2)c1)S(=O)(=O)c1ccccc1	-15.1
CC(=O)Nc1ccc(OC(=O)c2ccccc2O)cc1	8.3
COc1ccc(S(=O)(=O)Nc2ccc3c(c2)C(=O)N([C@H](C)CO)C[C@H](C)[C@H](CN(C)Cc2ccc(C(F)(F)F)cc2)OCCCC[C@H](C)O3)cc1	-110.9*
Cc1cc(-n2cnnc2)ncc1-c1ccc(C(C)N2CCCC2)cc1 (centres undefined)	-5.2
Cc1cccc(C(=O)N2CCC3(CC2)Nc2ccc(Cl)cc2-n2cccc23)c1	-6.0
COc1cc2c(c(OC)c1OC)-c1ccc(OC)c(=O)cc1C(NC(C)=O)CC2 (centres undefined)	-78.7*
COc1ccc(S(=O)(=O)Nc2ccc3c(c2)C(=O)N([C@H](C)CO)C[C@@H](C)[C@H](CN(C)Cc2ccc(C(F)(F)F)cc2)OCCCC[C@@H](C)O3)cc1	-119.0*
CC(C)Cc1ccc(S(=O)(=O)N2CCC3(CC2)Nc2cc(F)ccc2-n2cccc23)cc1	-1.3
OCCn1ncc2c1CN(c1nc3ccccc3s1)C2	372.6
COc1ccc(OC)c(S(=O)(=O)NCc2nc(-c3ccc(C)cc3)oc2C)c1	-86.8*
O=C(Nc1ccc(NS(=O)(=O)c2ccc(Oc3ccccc3)cc2)cc1)c1ccccc1	3.9
COc1ccc(-n2c(-c3ccccc3)cnc2SCC(=O)Nc2cc(C)cc(C)c2)cc1	-98.3*
COc1ccccc1CN1CCc2nc(SCc3nc(-c4cccc(C)c4)oc3C)[nH]c(=O)c2C1	-56.8
COc1cccc(NC(=O)Nc2ccc3c(c2)C(=O)N(C)C[C@@H](OC)[C@@H](C)CN[C@@H](C)CO3)c1	-66.6
Cc1cnc(Nc2cccc(C3CCCN3C(=O)CCOc3ccccc3C)n2)s1 (centres undefined)	-52.2
O=S(=O)(Oc1cccc2cccnc12)c1ccc(-c2ccno2)s1	93.6
Cc1nc(CSCc2ccc(Cl)cc2Cl)cs1	29.5
O=C(O)c1cccnc1NCC1CCCO1 (centres undefined)	-28.4
CCCN1CCN(C(=O)c2cccc3[nH]cc(CN4CCCC4)c23)CC1	-61.4
CC(C)C[C@@H](C=O)NC(=O)[C@H](CC(C)C)NC(=O)[C@H](CC(C)C)NC(=O)OCc1ccccc1	-81.5*
Cc1ccc(-c2nc(Cn3nnc(C(=O)Nc4cc(C)cc(C)c4)c3C)c(C)o2)cc1	-48.8
O=C(NCC1CCN(c2cc(-c3ccncc3)[nH]n2)CC1)c1cc2ccccc2[nH]1	-78.5*
Cc1nnnn1CCCN1CCCC1c1nc2ccc(F)cc2[nH]1 (centres undefined)	6.6

Bioassay records: PubChem BioAssay, Broad Institute
